Compound activity from PubChem.
A selection: hits, their analogues and other compounds. The true share with any hit is near 6.7%.
T cruzi growth-1 – T. cruzi proliferation inhibition; hit rate 5.9% among 77,000; T. cruzi beta-gal in NIH3T3, GalScreen luminescence, 90 h; inhibition, % at 8.34 µM;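 active = mean inhibition above about 93%, with at least 55% of replicates each passing it, limit read from the data, passing the limit was not always enough; inconclusive = only one of those two conditions holds; inactive = neither condition holds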
C diff HTS – blocks growth of Clostridium difficile; Clostridium difficile clinical isolate growth, OD600, 24 h; stronger effect = lower value; growth activity, negative = inhibition, % at 16 µg/mL (by protocol); hit rate 0.25% among 86,000; AID 1259249;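 active = mean growth activity at or below -80% and every replicate also at or below -80%; inconclusive = mean at or below -80% but some replicate above -80%; inactive = mean growth activity above -80%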;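 note: 0% = DMSO wells and -100% = levofloxacin 16 µg/mL wells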
Pf Dd2 growth – inhibitors of Plasmodium falciparum Dd2 growth | P. falciparum Dd2 growth, SYBR Green, 72 h; stronger effect = lower value | activity change, % at 10 µM | AID 1159554 | hit rate 2.3% among 94,000; in the data active = activity change below about -80%; inconclusive = no clear call, values can overlap the other calls
T cruzi growth-2 – blocks T. cruzi growth in NIH3T3 host cells | shares compounds with T cruzi growth-1 | T. cruzi beta-gal in NIH3T3, GalScreen luminescence, 90 h | inhibition, % at 8.35 µM | hit rate 72% among 5,600 | AID 651739;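 active = mean replicate inhibition above about 95% and at least 55% of replicates individually reaching it, limit read from the data; inconclusive = only one of the two criteria is met; inactive = neither criterion is met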
T cruzi growth-3 – blocks T. cruzi growth in NIH3T3 host cells; shares compounds with T cruzi growth-1; T. cruzi beta-gal in NIH3T3, GalScreen luminescence, 90 h; inhibition, % at 2.09 µM; hit rate 21% among 5,600; AID 651740;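 active = mean inhibition above about 95%, with at least 55% of replicates also reaching it, limit read from the data; inconclusive = meets just one of the two conditions; inactive = meets neither condition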;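 note: plate controls were neutral control median for no effect and positive control median for full effect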
3T3 cytotox – NIH/3T3 (mouse) viability loss. cytotoxicity (signal decrease), % at 8.35 µM. NIH/3T3 viability, CellTiter-Glo ATP luminescence, 90 h. hit rate 14% among 5,600. shares compounds with T cruzi growth-1;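 active = mean signal decrease across replicates above about 35% based on untreated-well scatter, with enough replicates individually passing, limit read from the data; inconclusive = no rule stated though some were filed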;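 note: 0% = median of neutral control wells and 100% = median of positive control wells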
NIH3T3 tox 2 – kills mouse NIH/3T3 fibroblasts. hit rate 56% among 5,600. inhibition, % at 24.9 µM. NIH/3T3 viability, CellTiter-Glo ATP luminescence, 90 h. shares compounds with T cruzi growth-1;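 active = mean loss of cell viability signal at or above a set limit, and enough replicates individually reaching it; inconclusive = meets only the mean limit or only the replicate share; inactive = meets neither condition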;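 note: 0% = median of neutral control wells and 100% = median of positive control wells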
Numbers without * were called inactive; ? = inconclusive; . = no result shown.

SMILES	T cruzi growth-1	C diff HTS	Pf Dd2 growth	T cruzi growth-2	T cruzi growth-3	3T3 cytotox	NIH3T3 tox 2
COc1ccccc1CNC(=O)C[C@H]1CC[C@H]2[C@@H](COC[C@H](O)CN2Cc2ccccc2)O1	.	0	-29	.	.	.	.
COc1cccc(C(=O)Nc2ccc3c(c2)C(=O)N(C)[C@@H]2CC[C@H](CC(=O)NCC(F)(F)F)O[C@@H]2CO3)c1	23	67	0	.	.	.	.
COc1ccc(NC(=O)Nc2ccc3c(c2)C(=O)N([C@H](C)CO)C[C@H](C)[C@H](CN(C)C(=O)Nc2ccccc2)OCCCC[C@H](C)O3)cc1	50	0	-44	.	.	.	.
O=C(C[C@H]1C=C[C@@H](NC(=O)C2CC2)[C@@H](CO)O1)NCC1CC1	.	-2	2	.	.	.	.
C[C@@H]1CN([C@@H](C)CO)C(=O)Cc2cc(NC(=O)Cc3cn(C)c4ccccc34)ccc2O[C@@H]1CN(C)S(=O)(=O)c1ccccc1	68	4	-27	.	.	.	.
CC(=O)Nc1ccc2c(c1)C(=O)N(C)[C@H]1CC[C@@H](CC(=O)NCc3ccccc3)O[C@H]1CO2	-75	2	-11	.	.	.	.
COc1cccc(S(=O)(=O)N2CCCCN3[C@H](C2)[C@@H](c2ccc(-c4cccnc4)cc2)[C@@H]3CO)c1	114*	-2	-65	112*	84	23	51*
O=C(C[C@H]1CC[C@@H]2[C@H](COC[C@@H](O)CN2S(=O)(=O)c2ccc(Cl)cc2)O1)NCc1ccc(Cl)c(Cl)c1	97*	.	-10	104*	24	9	62*
Cc1ccc(S(=O)(=O)N[C@H]2CC[C@@H](CCNC(=O)Cc3ccccn3)O[C@H]2CO)cc1	79	5	-7	.	.	.	.
CCc1cnc(N2[C@@H](C#N)[C@@H](c3ccc(-c4cccc(F)c4)cc3)[C@@H]2CO)s1	108*	15	1	101*	106*	29	60*
COc1ccc2c3c([nH]c2c1)[C@@H](CO)N(Cc1ccccn1)CC31CN(C(=O)c2ccccn2)C1	.	1	-8	.	.	.	.
CN(C)C(=O)c1ccc(-c2ccc([C@H]3[C@@H](CO)N4CCCCN(C(=O)C5CCC5)C[C@@H]34)cc2)cc1	106*	1	26	102*	89	9	27
C/C=C/c1ccc2c(c1)O[C@H](CN(C)Cc1ccccc1)[C@@H](C)CN([C@@H](C)CO)S2(=O)=O	117*	8	-2	100*	104*	14	104*
C[C@H](CO)N1C[C@H](C)[C@@H](CN(C)C)Oc2cc(-c3cccc(F)c3)ccc2S1(=O)=O	-18	-4	.	.	.	.	.
COc1ccc(S(=O)(=O)N(C)C[C@H]2OCCCC[C@@H](C)Oc3ccc(NC(=O)Cc4ccccc4)cc3C(=O)N([C@@H](C)CO)C[C@H]2C)cc1	71	7	-71	.	.	.	.
COc1ccc2c3c(n(C)c2c1)[C@H](CO)N(C(=O)NC(C)C)CC31CCN(CC2CCCC2)CC1	.	1	-69	.	.	.	.
CCCC#Cc1ccc2c(c1)[C@H]1[C@H](CCN1C(=O)C1CC1)[C@H](CO)N2	.	-5	6	.	.	.	.
Cn1cnc(S(=O)(=O)N2CC[C@@H]3[C@H]2c2cc(-c4ccc(F)cc4)ccc2N[C@@H]3CO)c1	62	-6	-12	.	.	.	.
COc1ccc(NC(=O)Nc2ccc3c(c2)C(=O)N([C@H](C)CO)C[C@H](C)[C@H](CN(C)C(=O)Nc2ccc(C(F)(F)F)cc2)OCCCC[C@@H](C)O3)cc1	.	0	-27	.	.	.	.
C[C@H](CO)N1C[C@H](C)[C@H](CN(C)C(=O)c2ccccc2F)Oc2ncc(C#Cc3cccc(F)c3)cc2C1=O	93	2	-77	.	.	.	.
COc1cccc(-c2ccc([C@@H]3[C@H](CO)N4CCCCN(S(=O)(=O)c5cccs5)C[C@@H]34)cc2)c1	89	46	-35	.	.	.	.
COc1cccc(CNC(=O)c2cc3c(c(-c4cccc(-c5ccncc5)c4)n2)[C@H](CCO)N([S@@](=O)C(C)(C)C)C3)c1	100*	.	-78	110*	93	-12	52*
C/C=C/c1ccc2c(c1)O[C@H](CN(C)C(=O)Nc1cccc(F)c1)[C@@H](C)CN([C@@H](C)CO)S2(=O)=O	42	4	-18	.	.	.	.
COc1cccc(S(=O)(=O)N[C@H]2CC[C@H](CC(=O)NC3CCC3)O[C@@H]2CO)c1	36	-1	11	.	.	.	.
CN1C(=O)c2cc(NC(=O)c3ccc(F)c(F)c3)ccc2OC[C@H]2O[C@@H](CC(=O)N[C@@H]3CCN(Cc4ccccc4)C3)CC[C@H]21	110*	4	.	116*	86	1	27*
SMILES	T cruzi growth-1	C diff HTS	Pf Dd2 growth	T cruzi growth-2	T cruzi growth-3	3T3 cytotox	NIH3T3 tox 2
C[C@H](CO)N1C[C@H](C)[C@@H](CN(C)C(=O)C2CCCCC2)OCCCC[C@H](C)Oc2ccc(NC(=O)CCC(F)(F)F)cc2C1=O	-8	-7	4	.	.	.	.
C[C@@H]1CN([C@@H](C)CO)S(=O)(=O)c2ccc(C3=CCCC3)cc2O[C@@H]1CN(C)S(=O)(=O)c1ccc(F)cc1	119*	5	-13	106*	75	29	31*
C[C@H](O)C#Cc1ccc([C@@H]2[C@@H](CO)N3CCCCN(S(=O)(=O)c4ccccc4)C[C@H]23)cc1	111*	-8	-38	61	-18	16	8
C[C@H]1CN([C@@H](C)CO)S(=O)(=O)c2ccc(C#Cc3ccccc3)cc2O[C@@H]1CN(C)C	102*	5	-51	105*	41	5	103*
CCCNC(=O)N1CC2(CCN(C(=O)COC)CC2)c2c(n(C)c3cc(OC)ccc23)[C@H]1CO	.	.	31	.	.	.	.
COc1ccc(S(=O)(=O)Nc2ccc3c(c2)CC(=O)N([C@@H](C)CO)C[C@@H](C)[C@H](CN(C)CC2CCCCC2)O3)cc1	76	-3	-37	.	.	.	.
C[C@@H]1CN([C@@H](C)CO)C(=O)c2cccc(NC(=O)C3CC3)c2O[C@H]1CN(C)C(=O)Nc1ccc(F)cc1	108*	-4	-7	96*	77	25	21
